The record followed here is PubChem BioAssay (Tox21).

The structures appear in SMILES notation. Calls of active or inactive are those of the source. The call rests on the fitted dose curve; in most records, active means well fitted curve in the direction sought with a large enough effect in the repeat runs; inconclusive means weak or mixed curves; inactive means flat fitted curve, though single readings scatter.
On the % scale 0 is the no-effect control and ±100 the full control effect.

The nature of this test: qHTS assay to test for compound auto fluorescence at 535 nm (green) in HepG2 cells (AID 720675). The settings on record: green autofluorescence 485/535 nm, 1 h; series mostly up to 91.3 µM; fluorescence, % of fluorescein control: at the top concentration. The source says:
National Center for Advancing Translational Sciences [NCATS]
NIH Chemical Genomics Center [NCGC]
U.S. Environmental Protection Agency [EPA]
National Institutes of Environmental Health Sciences [NIEHS]
National Toxicology Program [NTP]
U.S. Food and Drug Administration [FDA]
Compound auto fluorescence often interferes with screening of the compound library against various biological targets and signaling pathways. Some of these compounds may have fluorophoric properties. Such properties may interfere with the assay outputs resulting in false positives and/or negatives. To decrease such complications and ensure the compound activities are relevant in terms of biological response, the Tox21 10K compound library was screened for auto fluorescence.
From the fluorophores used as reporter signals in our screening assays, the auto fluorescence equivalencies of compounds against three fluorophores have been evaluated: Triamterene, Fluorescein and Rose Bengal sodium for blue, green and red fluorescence, respectively. The fluorescence intensities were measured using Excitation/Emission wavelengths at 405/460nm, 485/535nm and 540/590nm for blue, green and red labels, respectively. This assay includes the green fluorescence data.
Tox21 Assay Protocol Summary:
2,000 HepG2 cells in 5 uL of culture medium (MEM containing 10% FBS) per well were dispensed into black wall/clear bottom 1536-well plates using a Multidrop Combi Dispenser (ThermoFisher Scientific, Waltham, MA). The assay plates were incubated overnight at 37 C to allow cell attachment to the well bottom, followed by the transfer of 23 nL compound or DMSO vehicle by a pintool work station (Kalypsys , San Diego, CA). After the assay plates were incubated for 1 hr at 37 C and 5% CO2, fluorescence intensities in the assay plates were measured by an Envision (PerkinElmer, Shelton, CT) plate reader using three labels for measuring blue, green and red fluorescence at […] 460, 535 and 590 nm respectively.
For `CCN(CCCc1ccccc1)CCCc1ccccc1`, the fluorescence, % of fluorescein control was -0.0397% [at 18.6 µM] (inactive). Same read-out and setting: the same measure for `CCCCCCCCCCCCCCCCOP(=O)([O-])OCC[N+](C)(C)C`: -0.0989% [at 46 µM] (inactive); for `OCCN1CCN(CCO)CC1`: -0.0576% [at 95.7 µM] (inactive). The same measure, in the same setting: under `CN1CCN(c2c(F)cc3c(=O)c(C(=O)O)cn4c3c2SCC4)CC1` stands 0.0104% [at 46 µM] (inactive). `CC(C)(CO)[C@@H](O)C(=O)NCCC(=O)O`: the call was inactive. For the compound `CCCCCCCCc1ccc(S(=O)(=O)O)cc1`, the “fluorescence, % of fluorescein control” value is 0.03% (inactive). In the case of `Cc1c[nH]c(=S)[nH]c1=O`, the “fluorescence, % of fluorescein control” value is 0.0548% (inactive). Still for that read-out and setting: under `COc1cc(Cl)ccc1Cl` stands 0.0003% [at 95.7 µM] (inactive); under `CCCOCCC`, 0.109% (inactive); under `CN(C)CCOc1ccccc1Cc1ccccc1`, 0.0048% [at 46 µM] (inactive). Turning to `CCOC(=O)c1ccccc1O`, the compound was classed as inactive. Consider `CC(=O)Nc1ccc(C)c(Cl)c1`, for which the “fluorescence, % of fluorescein control” value is -0.162% (inactive). On the same count and under the same terms, the same measure for `OCC(CBr)(CBr)CBr`: 0.0343% (inactive); for `CN1CCN(C2=Nc3ccccc3Oc3ccc(Cl)cc32)CC1`: -0.116% [at 18.6 µM] (inactive). Same read-out and setting: under `CCCCCCCOC(=O)CCC` stands -0.0261% (inactive).

For `OCc1ccccc1O`, the “fluorescence, % of fluorescein control” value is -0.0269% [at 46 µM] (inactive). Turning to `C[C@]12C(=O)OC(=O)[C@H]1[C@H]1C=C[C@@H]2C1`, the “fluorescence, % of fluorescein control” value was -0.0002% (inactive). For the compound `C1CSCCS1`, the “fluorescence, % of fluorescein control” value was -0.0004% (inactive). Still for that read-out and setting: under `NCCC(O)(P(=O)(O)O)P(=O)(O)O` stands -0.22% [at 46 µM] (inactive); under `FC(F)(F)C(Cl)(Cl)Cl`, 0.013% (inactive); under `CC(C)=CCC[C@](C)(O)[C@@H]1CC=C(C)CC1`, -0.0111% (inactive). The same measure, in the same setting: under `O=Cc1ccc(F)c(Br)c1` stands 0.0482% (inactive); under `COC(=O)c1ccc(OC)cc1`, -0.0212% (inactive). With `CC(C)C1=CC2=CC[C@@H]3[C@](C)(CCC[C@@]3(C)C(=O)O)[C@H]2CC1`, the compound was called inactive. Turning to `NC(Cc1ccc(F)cc1)C(=O)O` (stereo not given), the fluorescence, % of fluorescein control is -0.0482% [at 3.72 µM] (inactive). The same measure, in the same setting: under `CCN(CC)CC1CCCCN1CC(=O)N1c2ccccc2C(=O)Nc2cccnc21` (stereo not given) stands -0.0148% [at 46 µM] (inactive); under `CCCCCCOc1ccc(N)cc1`, 0.0588% (inactive); under `CCC(=O)Nc1ccc(O)cc1`, 0.0413% [at 46 µM] (inactive).

Turning to `CO[Si](C)(C)OC`, the “fluorescence, % of fluorescein control” value is 0.0232% (inactive). On the same count and under the same terms, under `ICCc1ccccc1` stands 0.0712% (inactive). The same measure, in the same setting: under `COc1ccccc1OCC(O)COC(N)=O` (stereo not given) stands 0.0143% [at 18.6 µM] (inactive); under `Cc1ccc([N+](=O)[O-])c(N)c1`, 0.0369% (inactive). Still for that read-out and setting: under `O=C(O)[C@@H]1CSCN1` stands 0.533% [at 46 µM] (inactive). With `CN1CCN(C2=Nc3cc(F)ccc3Cc3ccccc32)CC1`, the “fluorescence, % of fluorescein control” value is 0.0386% [at 46 µM] (inactive). On the same count and under the same terms, the same measure for `O=C(Cl)c1cccc([N+](=O)[O-])c1`: 0.0147% (inactive); for `CC(C)C(=O)OC/C=C/c1ccccc1`: -0.054% (inactive); for `CC[C@H]1CC[C@H](NCc2cc3c(cc2OC)[C@H]2C[C@H]2C(=O)N3C)[C@H](c2ccccc2)N1`: -0.0601% (inactive).

Consider `Nc1ccc(Oc2ccc(N)c(N)c2)cc1`, for which the “fluorescence, % of fluorescein control” value was 1.43% (inactive). On the same count and under the same terms, under `CCCCc1ccc2nc(NC(=O)OC)[nH]c2c1` stands 0.0726% [at 18.6 µM] (inactive). The same measure, in the same setting: the same measure for `CC(C)C(=O)OCC(C)(C)C(O)C(C)C` (stereo not given): 0.0058% (inactive).
